Measured values as given in PubChem BioAssay AID2796 (The Scripps Research Institute Molecular Screening Center, 2010).
Out of some 320,000 compounds screened, about 8,000 (2.5%) were called active. The full list was thinned out, with actives kept by preference. A number with no mark means an inactive call. Cut-off read from the data, not from the text of the source: active = activation above about 47%; inactive = the rest.

Biological target: Aryl hydrocarbon receptor (Homo sapiens) (UniProt P35869)
Assay: AHR activators, primary screen, cell-based, luminescence, luciferase reporter, human (AID 2796);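 note: 0% = vehicle wells and 100% = reference agonist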
Settings: AHR-responsive luciferase reporter cells, at 5 µM, active compounds read high

Aryl hydrocarbon receptor (Homo sapiens), sequence (P35869 whole entry, looked up): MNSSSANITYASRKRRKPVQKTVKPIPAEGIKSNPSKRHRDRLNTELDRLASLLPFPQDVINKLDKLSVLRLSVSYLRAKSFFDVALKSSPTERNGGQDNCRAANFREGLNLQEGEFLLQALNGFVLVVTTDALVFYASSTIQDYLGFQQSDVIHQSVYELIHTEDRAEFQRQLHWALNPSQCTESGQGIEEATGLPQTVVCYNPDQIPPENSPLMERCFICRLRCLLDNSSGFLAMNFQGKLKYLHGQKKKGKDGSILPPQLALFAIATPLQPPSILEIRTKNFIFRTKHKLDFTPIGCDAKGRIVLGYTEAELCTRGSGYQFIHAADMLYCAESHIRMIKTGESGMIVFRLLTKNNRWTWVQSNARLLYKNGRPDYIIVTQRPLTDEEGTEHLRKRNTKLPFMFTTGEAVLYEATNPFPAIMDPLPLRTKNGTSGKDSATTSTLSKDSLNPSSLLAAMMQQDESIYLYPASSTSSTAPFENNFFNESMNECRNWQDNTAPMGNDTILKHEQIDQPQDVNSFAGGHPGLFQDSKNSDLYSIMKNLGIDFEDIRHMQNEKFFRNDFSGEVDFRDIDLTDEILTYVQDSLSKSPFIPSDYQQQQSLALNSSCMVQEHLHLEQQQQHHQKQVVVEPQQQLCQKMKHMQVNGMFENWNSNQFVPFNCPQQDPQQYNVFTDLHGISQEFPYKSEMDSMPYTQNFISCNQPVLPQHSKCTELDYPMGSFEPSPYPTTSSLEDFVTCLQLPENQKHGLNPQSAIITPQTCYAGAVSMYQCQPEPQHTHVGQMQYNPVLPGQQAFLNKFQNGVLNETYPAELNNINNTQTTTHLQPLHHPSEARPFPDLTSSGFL

Row | SMILES | activation
1 | CCCCC[C@@H]1C=C(C(=O)O)[C@H](c2ccc(C#N)cc2)N1S(=O)(=O)c1ccc(C)cc1 | -1.14%
2 | O=C(O)CCCCCNc1ncnc2ccc(Br)cc12 | 4.84%
3 | CCC(CC)COC(=O)C1=C(C)NC(=O)NC1c1ccc([N+](=O)[O-])cc1 (centres undefined) | -3.02%
4 | O=C(NCCCn1ccnc1)c1cc(Br)c(Br)s1 | 57.3% (active)
5 | Cc1c(-c2ccccc2)n[nH]c1C(=O)N=Nc1c(O)[nH]c2ccccc12 | -6.16%
6 | COc1ccc(Nc2nc(-c3ccccc3)cs2)cc1 | 91.8% (active)
7 | COc1ccc(CC(=O)OC(C)C(=O)Nc2ccc(S(N)(=O)=O)cc2)cc1 (centres undefined) | 0.17%
8 | COC(=O)c1ccc(/C=C/c2c(-c3ccc(OC)cc3)sc3ccccc23)cc1 | 51.7% (active)
9 | COCCN(C(=O)CCC(=O)Nc1nccs1)C(C(=O)NC(C)(C)C)c1ccc(Cl)cc1 (centres undefined) | 0.14%
10 | COc1cc([N+](=O)[O-])ccc1NC(=O)CN1CCCC1 | 4.3%
11 | COc1ccc(/C=N/NC(=O)c2cc(-c3cccc(C)c3)nc3ccccc23)cc1O | 21.2%
12 | COc1ccccc1/C=N\Nc1cc(C)nc(-n2nc(C)cc2C)n1 | 70.2% (active)
13 | O=C(Nc1ccc2c(c1)CCC2)c1ccc(Br)s1 | 12%
14 | COc1ccc(C(=O)NC(=S)Nc2ccc(Cl)cn2)cc1OC | 5.66%
15 | O=C(O)CCCn1cc(NC(=O)COc2cccc(Cl)c2)cn1 | -1.62%
16 | CCNC(=O)N(CC)C[C@H]1N[C@@](CC)(C(=O)OC)[C@H]2C(=O)N(Cc3ccccc3)C(=O)[C@@H]12 | -0.15%
17 | Cc1ccc(C(=O)Nc2nc3ccc(Cl)cc3s2)o1 | -2.1%
18 | COc1cccc(OC)c1C(=O)Nc1ccc(N2CCCCC2)cc1 | 79.6% (active)
19 | O=C(COC(=O)c1ccc(F)cc1)NCC1COc2ccccc2O1 (centres undefined) | -0.1%
20 | CCOc1ccc(CN2CCN(CCCc3ccccc3)C(CCO)C2)cc1 (centres undefined) | 0.01%
21 | CCc1nc(Nc2ccc3nccnc3c2)c2oc3ccccc3c2n1 | 85.3% (active)
22 | N#C/C(=C(/O)COC(=O)COc1ccc(Cl)cc1)c1nc2ccccc2[nH]1 | 24.9%
23 | CC(NC(=O)CN(C)S(=O)(=O)c1ccc(F)cc1)C1CC2CCC1C2 (centres undefined) | -0.07%
24 | COC(=O)c1ccc(/C=N/N2C(C)CCCC2C)cc1 (centres undefined) | -0.9%
25 | Cc1ccnc(N2CCCC(C(=O)NC3CC3)C2)n1 (centres undefined) | 1.42%

Row | SMILES | activation
26 | CC(C)c1ccc(Nc2ncccc2C#N)cc1 | 56.8% (active)
27 | Brc1ccc(C2=CC(c3ccco3)n3ncnc3N2)cc1 (centres undefined) | 95.6% (active)
28 | C=CCSc1nsc(NC(=O)Nc2cccc(C(C)=O)c2)n1 | 41.3%
29 | CCN(CC)CC1(O)CCN(C(=O)c2ccc(Cl)c(Cl)c2)CC1 | 10.4%
30 | COc1ccccc1-c1nnc(NC(=O)c2ccc3ncsc3c2)o1 | 48.6% (active)
31 | Cc1ccc2nc(C)cc(N/N=C/c3ccc(F)cc3)c2c1 | 10.9%
32 | Cc1ccc(NC(=O)c2cc3ccccc3o2)cc1 | 25.5%
33 | O=C(Nc1ccc2c(c1)OCO2)c1sc2cc(Cl)ccc2c1Cl | 33.1%
34 | COc1ccc(/C=C(\NC(=O)c2ccc(OC)c(OC)c2)C(=O)NCCc2c[nH]c3ccccc23)cc1 | 13.8%
35 | CC(C)C(=O)Nc1ccc2oc(=O)ccc2c1 | 1.62%
36 | Cc1ccc(NS(=O)(=O)c2c(C)[nH]c(=O)[nH]c2=O)cc1C | -2.23%
37 | C[C@H](C(=O)CC(=O)OC(C)(C)C)[C@H](O)c1ccc(C(F)(F)F)cc1 | 1.94%
38 | Cc1nc(-c2ccccc2)cn2c1nc1ccccc12 | 77% (active)
39 | Cc1ccccc1Nc1nc(-c2cccnc2)cs1 | 2.23%
40 | Cc1cccc(NC(=S)NCc2ccc3[nH]c4c(c3c2)CCCC4)c1 | 68% (active)
41 | CCOC(=O)c1cc(NC(=O)c2ccc(Cl)cc2)c(=O)oc1-c1ccccc1 | -1.16%
42 | Cc1cc(Nc2ccc(Br)cc2)nc2ccccc12 | 54.1% (active)
43 | O=C(Nc1ccc(OC(F)(F)F)cc1)c1ccc2c(c1)no[n+]2[O-] | 93.6% (active)
44 | O=c1ccnc(Nc2ccc(Cl)cc2)[nH]1 | 2.65%
45 | COc1cccc(C2=CC(=O)C[C@H](c3ccc(OC)c(OC)c3)C2)c1 | 2.2%
46 | Cc1c(C(=O)NCC(c2ccco2)N2CCCC2)oc2ccc(Cl)cc12 (centres undefined) | 91.5% (active)
47 | c1ccc2c(C[n+]3csc4ccccc43)cccc2c1 | 12.7%
48 | O=C(NNS(=O)(=O)c1ccc(F)cc1)C1CCCCC1 | -0.99%
49 | COc1ccc2sc(-c3ccc(S(C)(=O)=O)cc3)c(-c3ccc(C(N)=O)cc3)c2c1 | 17.8%
50 | O=C(c1c(F)cccc1F)N1CCN(c2ncc(Br)cn2)CC1 | 1.98%

Row | SMILES | activation
51 | Clc1ccc(Nc2nc(-c3cccs3)cs2)nc1 | 96.2% (active)
52 | COc1cccc2cc(C(N)=O)/c(=N\NC(=O)c3ccccc3)oc12 | 8.63%
53 | CC(C)(C)OC(=O)CNC(=O)c1[nH]cnc1C(=O)N[C@@H](CCCCN)C(=O)OC(C)(C)C | 0.13%
54 | Cn1cccc1/C=N/NC(=O)CNc1cccc2ccccc12 | 5.35%
55 | O=C1C=C(c2ccc(Cl)cc2)C(=O)N1Nc1ccccc1 | -0.76%
56 | C=CCSc1nnc(Cn2c(=O)sc3ccccc32)n1C | 0.37%
57 | CCCNC(=O)CSc1nc(Cc2ccccc2)nc2ccccc12 | -0.23%
58 | CCOC(=O)c1ccc(NC(=O)c2ccc(NC(=O)C3CCCO3)cc2)cc1 (centres undefined) | 3.91%
59 | Cc1ncn2cc(-c3ccc(Cl)cc3Cl)[nH]c(=O)c12 | 56.5% (active)
60 | O=C(COC(=O)c1ccc2c(c1)OCCO2)NCc1ccccc1Cl | -0.15%
61 | CCOC(=O)N1CCC(N2Cc3cccc(C(=O)Nc4ccc(S(=O)(=O)N(CC)CC)cc4)c3C2=O)CC1 | -1.91%
62 | Brc1ccc(-c2csc(N/N=C/c3cccnc3)n2)cc1 | -4.57%
63 | CC(Sc1nc(-c2ccccc2)cc(C(F)(F)F)n1)C(=O)Nc1ccc2c(c1)OCO2 (centres undefined) | 5.04%
64 | Cc1ccc(C2Nc3cccc4cccc(c34)N2)cc1 | 30.3%
65 | C[N+](C)(CCCCCC[N+](C)(C)CCCN1C(=O)c2cccc3cccc(c23)C1=O)CCCN1C(=O)c2cccc3cccc(c23)C1=O | 4.39%
66 | O=C(Nc1cccc(NC(=O)c2cccc(F)c2)c1)c1ccccc1 | 26.6%
67 | Cc1cccc(C)c1Nc1nnc(SCC(=O)NCCCN2CCCC2=O)s1 | -0.54%
68 | C/C(=N/NC(=O)c1ccncc1)c1ccc2c(c1)OCO2 | 24.8%
69 | O=c1[nH]c(/C=C/c2cccc(Br)c2)nc2ccccc12 | 22.6%
70 | O=C(COC(=O)c1ccc[nH]c1=O)Nc1ccc2c(c1)OC(F)(F)O2 | 0.45%
71 | CCOC1CS(=O)(=O)CC1OCC (centres undefined) | 1.87%
72 | COc1ccc(NC(=O)CSc2nnc(C3CC3)n2C)cc1S(=O)(=O)N1CCCCC1 | -0.33%
73 | CN(C)c1nc(Nc2ccc(Cl)c(Cl)c2)nc(N(C)C)n1 | 130% (active)
74 | CC(C)Cc1nnc(NC(=O)CCC(=O)Nc2ccc3cn[nH]c3c2)s1 | 24.7%
75 | CCN(CC(=O)Nc1ccc2c(c1)OCO2)S(=O)(=O)c1ccccc1 | 28.8%

Row | SMILES | activation
76 | COc1ccc(-n2nc(C(=O)NCC(=O)N3CCN(c4ccccc4OC)CC3)c3ccccc3c2=O)c(OC)c1 | 3.01%
77 | CN(C)c1nc(NN)nc(Nc2ccc(F)cc2)n1 | 76.4% (active)
78 | COc1ccc(C)cc1Nc1nc(C)nc2c1oc1ccccc12 | 13.4%
79 | O=C(CCCCCN1C(=O)c2cccc3cccc(c23)C1=O)NCc1ccco1 | 76.8% (active)
80 | Cc1nc(Cl)cc(N/N=C/c2ccccc2)n1 | 23.2%
81 | CC(=O)NCCC(=O)Nc1nc(-c2ccc3c(c2)OCCO3)cs1 | 40.4%
82 | N#Cc1ccc(C(=O)Nc2cccc3cccnc23)c(F)c1 | -3.07%
83 | COc1ccc(S(=O)(=O)NC(C)C(=O)NCc2ccncc2)cc1Cl (centres undefined) | -0.4%
84 | CN(CCN1CCOCC1)Cc1nc(-c2ccc3c(c2)OCO3)no1 | 10.5%
85 | CCN(CC)C(=O)CC1(c2ccccc2OC)CCOC(C(C)C)C1 (centres undefined) | -3.4%
86 | N#Cc1ccccc1NC(=O)c1cccc(COc2ccc(Cl)cc2Cl)c1 | -4.79%
87 | O=C(CCNS(=O)(=O)c1ccccc1)NCCSc1ccc(Br)cc1 | -0.18%
88 | COc1cccc(C(=O)Nc2nc3ccc(S(C)(=O)=O)cc3s2)c1 | 7.38%
89 | CCCn1nnc2sc3c(c2c1=O)CCC(C)C3 (centres undefined) | -0.09%
90 | Clc1ccc(-c2cc(C3CCNCC3)[nH]n2)c(Cl)c1 | -7.18%
91 | COc1ccc(CCN(C(=O)COc2ccccc2)c2nc(-c3ccccc3)cs2)cc1OC | 23.4%
92 | Cc1ccc(O)c(CCc2ccccc2)n1 | 21.5%
93 | O=C(NNC(=S)Nc1ccc(Br)cc1Cl)c1ccco1 | 2.47%
94 | COc1cc2ccccc2cc1C(=O)N1CCOCC1 | 0.61%
95 | COc1cccc(CNC(=O)CCN2C(=S)NC(C)(C)CC2C)c1 (centres undefined) | 3.02%
96 | COc1ccc(C(=O)Nc2ncc3c(n2)-c2ccccc2CC3)cc1 | 103% (active)
97 | Cc1nn(-c2cc(Cl)ccc2N)c(=O)c2ccccc12 | 0.58%
98 | CC(C)Cn1c(CCC(=O)O)ccc1-c1cccs1 | -1.84%
99 | O=C(Nc1ncc([N+](=O)[O-])s1)C1COc2ccccc2O1 (centres undefined) | 6.36%
